Measured values taken from PubChem BioAssay AID1845227 (National Center for Advancing Translational Sciences (NCATS), 2023).
Inconclusive results are not listed. Calls come from the whole dose curve; as a rule, active = well fitted inhibition curve with a large enough effect; inconclusive = small, poorly fitted or top-dose-only effect; inactive = no such curve, though single readings can be large or run the other way.

Each compound was assayed against Luciferin 4-monooxygenase (Photinus pyralis) (UniProt P08659) (assay: Confirmatory firefly luciferase (FLuc) qHTS assay for identification of artifact compounds). Settings: purified FLuc enzyme, luminescence, 5 min; series mostly up to 38.9 µM; activity change, negative = inhibition: at the top concentration.
How it was run: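 Purified Photinus pyralis luciferase (10 nM) with D-luciferin and ATP each 10 uM, pH 7.6 Tris-acetate; compounds preincubated 15 min with substrate, 5 min after enzyme; luminescence normalized to no-enzyme and DMSO, 4-parameter Hill fit.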
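Note: 0% = DMSO and -100% = no enzyme control.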

Activity change, negative = inhibition, inactive:
Cc1nc(CC(=O)Nc2ccc(C)c(C)c2)cs1 -0.339%
[O][C@H]1[C@@H](O)[C@@H](CO)O[C@@H](O[C@@H]2[C@@H]3OC[C@H]2O[C@H](O[C@@H]2[C@@H](O)[C@H](C[C@@H]4[C@@H]5OC[C@H]4O[CH][C@@H]5O)O[C@H](CO)[C@@H]2OS(=O)(=O)O)[C@@H]3OS(=O)(=O)O)[C@@H]1O -2.24%
O=C(O)Cc1cc(F)c(S(=O)(=O)N2CCN(S(=O)(=O)c3ccc4c(c3)OCCO4)CC2)cc1F -5.63%
CCCNC(=O)c1ccccc1NC(=O)c1nsc2ccccc12 -7.64%
COc1ccc(-c2cc(C(=O)Nc3cc(C(F)(F)F)ccc3Cl)no2)cc1 9.92%
COc1ccc(NC(=O)c2ncoc2-c2ccco2)cc1Cl -4.3%
CC(C)c1ccc(Cn2c(COc3ccccc3)nc3ccccc32)cc1 -14.1%
CCOC(=O)c1c(C)[nH]c(C)c1S(=O)(=O)N1CCC(C(=O)N2CCN(c3ccccc3)CC2)CC1 1.27%
COc1ccc(N2CC(NC(=O)COc3ccccc3)CC2=O)cc1OC (stereo not given) -4.62%
C[C@@H]1O[C@H](O[C@@H]2C(O)[C@H](O)[C@@H](CO)O[C@H]2Oc2cc(O)c3c(=O)cc(-c4ccc(O)cc4)oc3c2)[C@H](O)[C@H](O)[C@H]1O (stereo not given in full) 12.8%
CCOC(=O)c1c(C)[nH]c(C)c1S(=O)(=O)N1CCC(C(=O)NCc2ccc(OC)cc2)CC1 3.5%
CCc1ccc(NC(=O)CN2C(=O)C3(SCC(=O)N3c3ccc(F)c(F)c3)c3ccccc32)cc1 (stereo not given) 6.32%
C[C@H](NC(c1ccc(F)cc1)c1ccc2cccnc2c1O)c1ccccc1 (stereo not given in full) -7.17%
CO[C@@H]1[C@@H](O[C@@H]2O[C@H](C)[C@@H](O[C@H]3C[C@@](C)(O)[C@@H](OC(=O)CC(C)C)[C@H](C)O3)[C@H](N(C)C)[C@H]2O)[C@@H](CC=O)C[C@@H](C)C(=O)/C=C/C2OC2C[C@@H](C)OC(=O)C[C@H]1OC(C)=O (stereo not given in full) 6.04%
CCCCNS(=O)(=O)c1ccc2nc(-c3cccnc3)cc(C(=O)NCCC)c2c1 -2.26%
COc1ccc(NC(=O)Cc2noc3ccc(C)cc23)cc1Cl -5.66%
Cc1ccc(NC(=O)CSc2ccc(-c3cccs3)nn2)cc1Cl 6.83%
COc1ccc(-c2ccc(=O)n(CC(=O)Nc3ccc(OC)c(OC)c3)n2)cc1 9.34%
Cc1ccc(Nc2c(-c3ccc(C)cc3)nc3c(C)cccn23)cc1 -2.92%
COc1ccc(OC)c(NC(=O)CC(=O)Nc2ccc3nc4n(c(=O)c3c2)CCCCC4)c1 20.1%
CCC(=O)N1CCCc2cc(S(=O)(=O)N3CCC(C(=O)Nc4ccccc4CC)CC3)ccc21 3.23%
CCOc1ccc(N=C(C)Nc2ccc(OCC)cc2)cc1 -1.18%
CC1(C)OC2CC(=O)OCC23C1CC(=O)C1(C)C3CC[C@@]2(C)[C@H](c3ccoc3)OC(=O)C3OC312 (stereo not given in full) 3.02%
O=C(O)CCCC/C=C\C[C@@H](O)/C=C/C=C/C=C\[C@@H](O)CCCC(=O)O -5.27% [at 0.322 µM]
COc1ccccc1NC(=O)CSC1=Nc2ccccc2C2=NC(CC(=O)NCc3ccccc3)C(=O)N12 (stereo not given) 4.1%
Cc1cn2c(=O)cc(COC(=O)c3cccc(NC(=O)c4ccccc4C)c3)nc2s1 -5.59%
CC(C)=CCC/C(C)=C/C=O -2.39% [at 78.4 µM]
CCCCN(C)CCCNC(=O)CN1C(=O)COc2ccc(S(=O)(=O)N3CCC(C)CC3)cc21 12.2%
CCOC(=O)c1ccc(N2C(=O)c3n[nH]c(-c4ccco4)c3C2c2ccc(C)cc2)cc1 (stereo not given) -2.41%
Cc1c(Cl)cccc1NC(=O)c1cccc(NC(=O)N2CCSc3ncccc32)c1 5.82%
CC1OC(OCC2OC(Oc3cc(O)c4c(c3)OC(c3ccc(O)cc3)CC4=O)C(O)C(O)C2O)C(O)C(O)C1O (stereo not given) -4.14%
Cc1cc(NC(=O)c2cccnc2)cc(-c2nc3cc(Cl)ccc3o2)c1O -1.99%
CCCCCCCCCCCCCCCC(=O)N[C@@H](COP(=O)(O)O)C(=O)O 3.09%
C[C@@H]1OC(OC2C(OC3CC[C@@]4(C)C5CC=C6C7CC(C)(C)CC[C@@]7(C(=O)O)CCC6(C)C5(C)CCC4[C@]3(C)CO)OCC(O)C2O)C(O)C(O)C1O (stereo not given in full) -2.24%
CN(C)[C@@H]1C(=O)C(C(=O)NCN2CCCC2)C(=O)[C@@]2(O)C(=O)C3C(=O)c4c(O)cccc4[C@@](C)(O)[C@H]3C[C@@H]12 (stereo not given in full) -3.07%
